GLS inhibitor – glutaminase GLS (human) inhibition. O94925. GLS enzymatic activity, qHTS titration. Potency, µM (titrated, usually from 45.5 µM), for the others: at the top dose activity change, negative = inhibition, hits mostly inhibitors. 410,000 tested, 0.21% active. AID 624170; further: on the % scale 0 is the no-effect control and ±100 the full control effect
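hKGA in 45 mM KH2PO4 pH 8.2, 0.02% Tween-20 with pin-transferred compounds; 1 mM L-glutamine (stock) plus glutamate oxidase/HRP/Amplex Red coupling added. Fluorescence read initially and after 30 min at RT.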
G9a inh – blocks human histone lysine methyltransferase G9a; Q96KQ7; G9a H3K9 monomethylation, AlphaScreen, 2 h; Potency, µM (titrated, usually from 102 µM), for the others: at the highest dose activity, negative = inhibition, most hits filed as inhibitors; 350,000 tested, 8.8% active; AID 504332; further: on the % scale 0 is the no-effect control and ±100 the full control effect; nearly all actives have a fitted effect of over 75% in size
Target sequence (Q96KQ7 913-1193 limits assumed): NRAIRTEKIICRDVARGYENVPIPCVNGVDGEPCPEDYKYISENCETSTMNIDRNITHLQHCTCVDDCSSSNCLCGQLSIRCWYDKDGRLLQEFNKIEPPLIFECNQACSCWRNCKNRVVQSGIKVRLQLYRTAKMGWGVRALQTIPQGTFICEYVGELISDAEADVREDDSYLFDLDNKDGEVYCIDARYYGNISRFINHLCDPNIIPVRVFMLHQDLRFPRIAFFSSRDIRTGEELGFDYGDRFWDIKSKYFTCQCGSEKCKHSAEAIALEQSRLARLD
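Methyltransferase reactions run at room temperature for 2 h (20 nM enzyme, 500 nM biotin-H3K9 peptide, 20 uM SAM) after a 15 min compound preincubation; product detected by AlphaScreen beads and anti-H3K9me1 antibody.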
HP1b chromo inh – HP1-beta chromodomain-methylated histone interaction inhibition; 390,000 tested, 0.56% active; P83916; AlphaScreen HP1-beta / biotin-H3K9me3 peptide binding; Potency, µM (titrated, usually from 114 µM), for inactives: top-dose activity change, negative = inhibition, actives largely listed as inhibitors; further: nearly all actives have a fitted effect of over 70% in size
Target sequence (P83916 whole entry, looked up): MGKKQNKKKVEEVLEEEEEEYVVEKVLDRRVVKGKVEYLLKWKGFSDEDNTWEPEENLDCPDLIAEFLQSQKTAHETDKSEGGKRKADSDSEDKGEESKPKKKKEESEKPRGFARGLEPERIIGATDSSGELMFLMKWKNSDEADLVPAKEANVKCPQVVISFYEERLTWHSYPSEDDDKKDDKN
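Compound inhibition of the preformed complex between 50 nM HP1-beta and 50 nM biotinylated H3K9me3 peptide was read by AlphaScreen. Buffer was PBS pH 7.4 with 0.01% Tween-20. Incubations ran 30 min at room temperature, with 10 ug/mL donor/acceptor beads.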
L3MBTL1 inh – L3MBTL1 (human) inhibition. Q9Y468. AlphaScreen L3MBTL1–H3K9me1 peptide binding. Potency, µM (highest dose often 57.1 µM), without a hit: at the highest dose activity, negative = inhibition, actives largely listed as inhibitors. 230,000 tested, 0.66% active; further: on the % scale 0 is the no-effect control and ±100 the full control effect; nearly all actives have a fitted effect of over 60% in size
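Displacement of a biotinylated histone H3(1-15) peptide monomethylated at Lys9 (75 nM) from L3MBTL1 (50 nM) was measured by AlphaScreen after a 30 min room-temperature compound incubation; cefsulodin titration served as intraplate control.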
BAZ2B inh – blocks human BAZ2B; Potency, µM (series often up to 114 µM), for inactives: at the highest dose activity change, negative = inhibition, actives largely listed as inhibitors; AlphaScreen BAZ2B-H3K14Ac peptide displacement; AID 504333; 360,000 tested, 4.4% active; further: on the % scale 0 is the no-effect control and ±100 the full control effect; nearly all actives have a fitted effect of over 60% in size
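Protein-peptide AlphaScreen: BAZ2B 50 nM, b-H3K14Ac 50 nM, 1x PBS pH 7.4 + 0.01% Tween-20. Preincubation 30 min RT; cpd 30 min RT (top 110 uM); beads 20 min RT, light-protected.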
JMJD2A Tudor – blocks the human JMJD2A Tudor domain; AlphaScreen JMJD2A-Tudor / H3K4me3 peptide binding; O75164; 390,000 tested, 4.4% active; Potency, µM (highest dose often 114 µM), inactives show at the highest dose activity change, negative = inhibition, most hits filed as inhibitors; further: on the % scale 0 is the no-effect control and ±100 the full control effect; nearly all actives have a fitted effect of over 50% in size
* hit, by the source's call; ? = inconclusive; . = not tested or not shown; [ ] = remark or other dose. Shown are actives, neighbours in structure and some others; about 10% of the full set was active somewhere. The call rests on the fitted dose curve; in most records, active means well fitted curve in the direction sought with a large enough effect; inconclusive means small, poorly fitted or top-dose-only effect, or another doubt; inactive means no such curve, though single readings can be large; an effect the other way counts as inactive or inconclusive. Potency means the concentration at half of the fitted maximal effect.

SMILES | GLS inhibitor | G9a inh | HP1b chromo inh | L3MBTL1 inh | BAZ2B inh | JMJD2A Tudor
O=C(C[n+]1cccc(C(=O)N/N=C/c2cccc([N+](=O)[O-])c2)c1)c1ccccc1 | -5% | 50µM* | 21% | -6% | -7% | -32%
C/C=C/c1ccc(OCCCCOc2c(OC)cccc2OC)c(OC)c1 | -3% | 49%[59 µM] | 129% | 26% | 42% | 29%
CN1CCN(CC(=O)NN(Cc2ccccc2)c2ccccc2)CC1 | 1% | . | ? | . | -2% | 7.9µM*
O=C(Nc1nnc(C2CC2)s1)C1COc2ccccc2O1 (stereo unspecified) | 5% | -10% | 19% | . | -3% | -7%
CCOc1ccc(OCC)c(NC(=O)C2CCCN(S(=O)(=O)c3cc(Br)cc4c3N(C(=O)CC)CC4)C2)c1 (stereo unspecified) | -3% | -19%[59 µM] | 29% | . | 0% | -5%
COc1ccc2sc(/C=C/c3ccccc3O)[n+](C)c2c1 | 12% | 45µM* | 0% | -11% | ? | ?
CCOC(=O)C1CCN(Cc2ccc(OCc3ccccc3)cc2)CC1 | -5% | 28µM* | ? | -2% | -37% | 28µM*
CC(C)(C)OC(=O)NCc1n[nH]c(=S)n1C1CC1 | 4% | ? | 30% | -10% | 9% | 28µM*
COc1ccc(N2CCN(C(=O)COC(=O)COc3cc(C)cc(C)c3)CC2)cc1 | -33% | 32µM* | -14% | -12% | ? | -33%
O=C(c1c[nH]c(C(=O)C(Cl)(Cl)Cl)c1)c1c(F)cccc1F | ? | -41% | 3% | . | -23% | 22µM*
CN1C(=O)C(=C2CCCCCC2)SC1=S | -5% | 45µM* | 75% | -2% | 2% | 1%
Cc1cccc2sc(NNC(=O)c3cc(-c4cccs4)nc4ccccc34)nc12 | 7% | 32µM* | 41% | ? | 3.5µM* | ?
Ic1ccc(N2CCN(Cc3c[nH]c4ncccc34)CC2)cc1 | 10% | 24µM* | 3% | -3% | 50µM* | 89µM*
COc1ccccc1OCCn1c(=O)n(C)c2ccccc21 | -2% | 39%[12.7 µM] | 35% | 1% | -29% | -3%
CCN1CCN(Cc2ccc(NC(=O)c3cc(NC(=O)c4cc(C)on4)cc(OC)c3)cc2C(F)(F)F)CC1 | 3% | 45µM* | 25% | -8% | ? | ?
O=C(NCc1ccco1)c1cc([N+](=O)[O-])ccc1N1CCOCC1 | 0% | 10µM* | 35% | -1% | 79µM* | 6%
COc1ccc(-c2ccc(CCC(=O)O)n2-c2cc(Cl)ccc2O)cc1 | 18% | ? | -3% | . | ? | -34%
O=C(O)c1cccc(NC(=S)N/N=C/c2ccccc2OCc2cccc(Br)c2)c1 | 26% | 45µM* | ? | -11% | 45µM* | 50µM*
Cc1ccc(-c2onc(C)c2C)cc1S(=O)(=O)NCc1cccs1 | 0% | 20%[59 µM] | 89% | . | -14% | -8%
CCc1cc(-c2n[nH]c(=S)n2-c2cccc(C)c2)cs1 | ? | ? | -1% | . | -37% | 32µM*
Cc1ccc(N2CC(NC(=O)c3ccc(S(=O)(=O)N4CCCC4)cc3)CC2=O)cc1 (stereo unspecified) | -1% | 5%[59 µM] | 0% | . | -12% | -21%
CCOC(=O)C1CCCN(Cc2nc(N)nc(Nc3ccccc3OC)n2)C1 (stereo unspecified) | 3% | 26% | 38% | -2% | ? | 56µM*
Cc1ccc(S(=O)(=O)NCC23C=CC(O2)C2C(=O)N(c4ccccc4)C(=O)C23)cc1 (stereo unspecified) | 1% | ? | ? | . | 8% | ?
CC(C)(C)c1ccc(C(=O)NNc2ncnc3c2cnn3-c2ccccc2)cc1 | -8% | 10%[59 µM] | 29% | . | 1% | -26%
CCCN(CCC)CCNc1c(NC2CCN(C(=O)OCC)CC2)c(=O)c1=O | 38% | -15% | 87% | . | 8% | -6%
SMILES | GLS inhibitor | G9a inh | HP1b chromo inh | L3MBTL1 inh | BAZ2B inh | JMJD2A Tudor
O=C1/C(=C\c2ccco2)SC(=S)N1C1CCCCC1 | . | 6%[0.501 µM] | . | 0%[2.29 µM] | 10µM* | .
C=CCNCCOc1cccc(Br)c1 | 3% | ? | 18% | 11% | 8% | -16%
O=C(NCCNC(=O)c1ccccc1Cl)c1ccco1 | -5% | 50µM* | -3% | . | 16% | 79µM*
COc1cccc(Cn2c(=O)n(-c3cccc(Cl)c3C)c(=O)c3c4c(sc32)CN(C(C)=O)CC4)c1 | 2% | -5%[59 µM] | -5% | . | -33% | ?
CCOC(=O)N1CCN(c2c(N3CCN(c4ccccn4)CC3)c(=O)c2=O)CC1 | 10% | ? | 39% | 1% | -1% | -11%
Nn1c(SCC(=O)Nc2ccc3c(c2)OCCO3)nnc1-c1ccncc1 | 4% | . | 13% | . | 5% | -16%
Cc1ccc(-n2ncc3c(=O)[nH]c(SCC(=O)N4CCOCC4)nc32)cc1 | 13% | -49% | 14% | 3% | -3% | -3%
C[C@H](NCCC(c1ccccc1)c1ccccc1)c1ccccc1 | . | 0%[21.5 µM] | . | . | . | .
CS(=O)(=O)N1CCN(c2ccccc2NC(=S)NC(=O)c2cccs2)CC1 | -15% | 17% | 16% | -8% | ? | -11%[11.4 µM]
O=c1c2cc(Cl)ccc2[nH]c(=S)n1Cc1ccco1 | -1% | -50%[12.7 µM] | 46% | -10% | -1% | -17%
C(=N\N1CCN(C(c2ccccc2)c2ccccc2)CC1)/c1ccc2c(c1)OCO2 | -5% | ? | ? | -7% | ? | 22µM*
COc1cc(OC)cc(Oc2ccc(S(=O)(=O)N3CCCCC3)cc2[N+](=O)[O-])c1 | 3% | 79µM* | -15% | . | -27% | ?
O=C(N/N=C/c1ccc([N+](=O)[O-])cc1)c1cc(C2CC2)[nH]n1 | -1% | 79µM* | 40% | . | -19% | -11%
Cc1cc(C)n2cnnc2n1 | -3% | 18% | 36% | -3% | -5% | -5%
Cc1ccc(Cn2c(=O)sc3ccccc3c2=O)cc1 | -23% | 43%[59 µM] | 58% | 16% | 121% | -4%
COc1cc(NC(=O)Cn2ccc3ccccc3c2=O)cc(OC)c1OC | 2% | -34%[59 µM] | 30% | . | -14% | -9%

Assay outcomes deposited in PubChem BioAssay by National Center for Advancing Translational Sciences (NCATS).
